Measurements taken from PubChem BioAssay (NCI).
The panel holds about 83,000 compounds, 20% with a hit somewhere; the sample as a whole holds those more often.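 How to read the values: 0–100, growth inhibition (40 = 60% inhibited); 0, no net growth; -100 to 0, cell death (-40 = 40% of starting cells died; -100 = all dead).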 Active and inactive are the calls of the source. Rule for the calls: active = growth percent below 10; inactive = the rest.

Tests used:
Experiment in all cases: NCI-60 one-dose screen, 48 h (100 = growth as untreated, 0 = no growth, -100 = all killed)
SR leukemia = conditions: 10 µM unless noted
RPMI-8226 leukemia = conditions: 10 µM unless noted
OVCAR-8 ovarian = conditions: 10 µM unless noted
OVCAR-5 ovarian = conditions: 10 µM unless noted
OVCAR-4 ovarian = conditions: 10 µM unless noted
SK-OV-3 ovarian = conditions: 10 µM unless noted
IGROV1 ovarian = conditions: 10 µM unless noted
OVCAR-3 ovarian = conditions: 10 µM unless noted
HS 578T breast = conditions: 10 µM
NCI/ADR-RES ovarian = conditions: 10 µM unless noted
T-47D breast = conditions: 10 µM unless noted
BT-549 breast = conditions: 10 µM unless noted
MDA-MB-435 melanoma = conditions: 10 µM unless noted
SW-620 colon = conditions: 10 µM unless noted
MCF7 breast = conditions: 10 µM unless noted
HCT-116 colon = conditions: 10 µM unless noted
HCC-2998 colon = conditions: 10 µM
KM12 colon = conditions: 10 µM unless noted

Measured: growth

CC(C)c1ccc(/C=N/Nc2nc3ccccc3s2)cc1
inactive: SR leukemia 89.9% | RPMI-8226 leukemia 88.4% | OVCAR-8 ovarian 87.5% | OVCAR-5 ovarian 102% | OVCAR-4 ovarian 81.4% | SK-OV-3 ovarian 89.4% | IGROV1 ovarian 70% | OVCAR-3 ovarian 88.7% | HS 578T breast 92.8% | NCI/ADR-RES ovarian 92.6% | T-47D breast 78.2% | BT-549 breast 99% | MDA-MB-435 melanoma 107% | SW-620 colon 102% | MCF7 breast 76.2% | HCT-116 colon 89% | HCC-2998 colon 104% | KM12 colon 89%

Nc1c(C(=O)c2ccccc2)sc2nc(-c3cccs3)ccc12
inactive: SR leukemia 30.5% | RPMI-8226 leukemia 21.4% | OVCAR-8 ovarian 28.9% | OVCAR-5 ovarian 66.9% | OVCAR-4 ovarian 57.3% | SK-OV-3 ovarian 35.4% | IGROV1 ovarian 46.5% | HS 578T breast 34.3% | T-47D breast 41.8% | BT-549 breast 59.6% | SW-620 colon 28.4% | MCF7 breast 34.2% | HCT-116 colon 13.3% | HCC-2998 colon 32.3% | KM12 colon 28.3%
active: OVCAR-3 ovarian 9.4% | NCI/ADR-RES ovarian 3.97% | MDA-MB-435 melanoma -5.48%

COC(=O)[C@H](Cc1ccc(O)cc1)NC(=O)[C@@H](OC)[C@@H]1Cc2cc3cc(OC4CC(OC5CC(O)C(O)C(C)O5)C(O)C(C)O4)c(C)c(O)c3c(O)c2C(=O)[C@H]1OC1CC(OC2CC(OC3CC(C)(O)C(O)C(C)O3)C(O)C(C)O2)C(O)C(C)O1 (some centres undefined)
active: SR leukemia 9.7% | RPMI-8226 leukemia -5.59% | OVCAR-8 ovarian 9.74% | OVCAR-4 ovarian 7.27% | OVCAR-3 ovarian 5.52% | HS 578T breast -9.2% | T-47D breast 4.63% | BT-549 breast -36.9% | MDA-MB-435 melanoma -26.8% | MCF7 breast 8.15% | HCT-116 colon 4.11% | HCC-2998 colon -67% | KM12 colon 5.68%
inactive: OVCAR-5 ovarian 10.6% | SK-OV-3 ovarian 20.7% | IGROV1 ovarian 31.2% | NCI/ADR-RES ovarian 85.6% | SW-620 colon 11.3%

Cc1ccc(NC(=O)NC(=O)CSc2nc3ccccc3nc2C)cc1
inactive: SR leukemia 45.8% | RPMI-8226 leukemia 57.1% | OVCAR-8 ovarian 72.4% | OVCAR-5 ovarian 100% | OVCAR-4 ovarian 23.3% | SK-OV-3 ovarian 56.2% | IGROV1 ovarian 72.2% | OVCAR-3 ovarian 97.4% | HS 578T breast 97.6% | NCI/ADR-RES ovarian 40.6% | T-47D breast 40.9% | BT-549 breast 59.9% | MDA-MB-435 melanoma 74.1% | SW-620 colon 78.3% | MCF7 breast 52.4% | HCT-116 colon 17.1% | HCC-2998 colon 72.1% | KM12 colon 76.5%

CSC1=C(N)C(=O)c2[nH]cc(CO)c2C1=N
active: SR leukemia 6.06% | RPMI-8226 leukemia -32.9% | OVCAR-8 ovarian -62% | OVCAR-5 ovarian -76% | OVCAR-4 ovarian -95.7% | SK-OV-3 ovarian -94.4% | IGROV1 ovarian -62.5% | OVCAR-3 ovarian -74.8% | HS 578T breast 5% | NCI/ADR-RES ovarian -23% | T-47D breast -43.8% | BT-549 breast -93.5% | MDA-MB-435 melanoma -84.1% | SW-620 colon -56.2% | MCF7 breast -41.8% | HCT-116 colon -86.7% | HCC-2998 colon -94.1% | KM12 colon -63.4%

COc1cc(NCCCN)c2ncccc2c1
inactive: SR leukemia 68.5% | RPMI-8226 leukemia 38.5% | OVCAR-8 ovarian 82.1% | OVCAR-5 ovarian 93.2% | OVCAR-4 ovarian 84.1% | SK-OV-3 ovarian 89.1% | IGROV1 ovarian 95.7% | OVCAR-3 ovarian 93.3% | HS 578T breast 92.2% | NCI/ADR-RES ovarian 85.7% | T-47D breast 91.9% | BT-549 breast 74.9% | MDA-MB-435 melanoma 83.8% | SW-620 colon 79.1% | MCF7 breast 90.1% | HCT-116 colon 60.4% | HCC-2998 colon 83.5% | KM12 colon 68.2%

Cc1nn(-c2nc3ccccc3[nH]2)c2c1C(c1ccc(OCc3ccc(F)cc3)cc1)CC(=O)N2 (centres undefined)
inactive: SR leukemia 67.5% | RPMI-8226 leukemia 76.3% | OVCAR-8 ovarian 54% | OVCAR-5 ovarian 98.5% | OVCAR-4 ovarian 98.4% | SK-OV-3 ovarian 49.1% | IGROV1 ovarian 54.6% | OVCAR-3 ovarian 51% | HS 578T breast 39% | NCI/ADR-RES ovarian 65.9% | T-47D breast 71.3% | BT-549 breast 58.4% | MDA-MB-435 melanoma 44.7% | SW-620 colon 80.2% | MCF7 breast 81.4% | HCT-116 colon 73.4% | HCC-2998 colon 99.3% | KM12 colon 41.5%

COC(=O)[C@@H](OC)[C@@H]1Cc2cc3cc(OC4CC(OC5CC(O)C(O)C(C)O5)C(O)C(C)O4)c(C)c(O)c3c(O)c2C(=O)[C@H]1OC1CC(OC2CC(OC3CC(C)(O)C(O)C(C)O3)C(O)C(C)O2)C(O)C(C)O1 (some centres undefined)
inactive: OVCAR-8 ovarian 10.2% | OVCAR-5 ovarian 18.8% | SK-OV-3 ovarian 21% | IGROV1 ovarian 28% | NCI/ADR-RES ovarian 42.7%
active: SR leukemia 4.74% | RPMI-8226 leukemia -17.5% | OVCAR-4 ovarian 3.96% | OVCAR-3 ovarian 6.49% | HS 578T breast -10.5% | T-47D breast 4% | BT-549 breast -32.9% | MDA-MB-435 melanoma -62.4% | SW-620 colon 8.04% | MCF7 breast 8.9% | HCT-116 colon 3.51% | HCC-2998 colon -32.9% | KM12 colon 1.5%
